# Most compounds without a hit are left out; they make up all but 12% or so of the library.
# WT yeast gro inh – growth inhibition of WT strain, primary screen, mitochondrial fusion inhibitor project, WT and mutant strains, chemical genetic; mitochondrial fusion phenotypic screen; inhibition, % at 10 µM; 190,000 compounds, 2.1% hits; AID 1362, 2008; in the data active = inhibition above about 58%; tested in S. cerevisiae
# ROMK primary – ROMK potassium channel modulators, primary screen, cell-based, thallium flux, MLSMR library; B-score at 10 µM; 130,000 compounds, 2% hits; ATP-sensitive inward rectifier potassium channel 1 (Homo sapiens), P48048; Tet-inducible ROMK, thallium flux fluorescence; actives lie on both sides;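 active = signal ratio slope over the read window, or its plate-corrected B-score, at least 3 SD from the plate mean, either direction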;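 note: B-score of the F/F0 ratio slope over 7 to 12 s after thallium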
# Target sequence (P48048 whole entry, looked up): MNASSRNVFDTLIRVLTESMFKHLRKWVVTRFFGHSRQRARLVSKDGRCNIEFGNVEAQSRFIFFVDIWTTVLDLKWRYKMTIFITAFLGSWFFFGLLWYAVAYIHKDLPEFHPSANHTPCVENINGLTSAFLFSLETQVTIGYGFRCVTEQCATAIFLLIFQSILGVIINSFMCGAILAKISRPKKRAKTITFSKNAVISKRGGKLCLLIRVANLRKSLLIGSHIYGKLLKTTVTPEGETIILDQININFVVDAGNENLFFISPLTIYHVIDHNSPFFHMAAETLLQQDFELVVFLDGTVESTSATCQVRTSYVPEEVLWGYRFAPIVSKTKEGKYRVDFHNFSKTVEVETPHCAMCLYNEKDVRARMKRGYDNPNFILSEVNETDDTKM
# Insulin prom up – insulin promoter activators in MIN6 cells, imaging, high-content screening, mouse beta cells | MIN6 insulin promoter-GFP reporter; active compounds read high | z-score at 5 µM | 190,000 compounds, 0.3% hits | AID 1625, 2009;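 active = z-score above 3 at 5 µM with at least 500 cells counted in the well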
# KCC2 mod – KCC2 cotransporter modulators, thallium flux, primary screen, cell-based, HEK293 KCC2, FluoZin-2 fluorescence, MLSMR | KCC2 cells, thallium flux FluoZin-2 fluorescence | B-score of Tl+ flux slope (higher = more flux/activation; lower = inhibition) at 10 µM | 190,000 compounds, 2.2% hits;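 active = thallium flux slope and its plate-corrected score both differing from the plate sample mean at a set confidence after two filtering rounds, in either direction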;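 note: slope of fluorescence scaled to starting intensity during 10 to 20 s after thallium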
# INS promoter inh – inhibitors of insulin promoter-driven GFP, primary screen, imaging, TRM-6 cells (human fetal islet line), eGFP reporter, cell count; reporter expression induced with tamoxifen; AID 1273, 2008; 130,000 compounds, 0.9% hits; inhibition, % at 2 µM;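 active = inhibition above the mean plus 3 SD, with well images judged a real hit on visual review, cut at about 60% in these data, passing the limit was not always enough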
# Lmaj promast – Leishmania major promastigote growth inhibition, primary screen; inhibition, % at 10 µM; AID 1063, 2008; 200,000 compounds, 9% hits; Leishmania major promastigotes, resazurin fluorescence viability; in the data active = inhibition above about 50%;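 note: promastigotes grown with compound for 44 hours at 28 °C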
# Numbers without * were called inactive; u = inconclusive; x = not tested or not shown.
SMILES,WT yeast gro inh,ROMK primary,Insulin prom up,KCC2 mod,INS promoter inh,Lmaj promast
CC(NC(=O)Cc1ccccc1)c1nc2ccccc2[nH]1 (stereo not drawn),13,x,0.66,-0.54,x,-5
CCn1c2ccccc2c2cc(CN3CCN(S(=O)(=O)Cc4ccccc4)CC3)ccc21,-13,x,-0.17,0.28,-24,55*
CC(C)(C)c1ccc(OCc2ccc(C(=O)N/N=C/c3ccc(O)c(O)c3)cc2)cc1,-5,0.13,-3.6,-0.035,x,100*
COc1ccc(CNC(=O)c2c(F)c(F)c(F)c(F)c2F)cc1,-9,x,1.4,0.039,13,53*
Cc1ccc(/C=N/n2nnnc2N)cc1[N+](=O)[O-],5,x,0.34,0.14,x,6
Cc1ccc(S(=O)(=O)N(C(=O)c2ccncc2)c2ccc(OC(=O)c3ccncc3)cc2)c(C)c1,-7,0.43,-0.33,-0.65,-14,76*
Cc1cc(/C=N/NC(=O)c2ccccn2)c(C)n1-c1cccc([N+](=O)[O-])c1,5,0.53,-0.61,-0.55,x,2
CC(=O)N1N=C(c2cccs2)CC1c1ccco1 (stereo not drawn),-7,-0.67,x,-0.081,48,-10
O=C(COc1ccc(Cl)cc1)NCCSCc1cccc(Cl)c1,79*,x,-0.31,0.11,48,-4
Cc1sc2nc(CN3CCCC3)nc(Cl)c2c1C,10,x,-0.03,-0.18,4,86*
Cc1ccc(SCC(=O)Nc2cccc(NC(=O)c3ccco3)c2)cc1,21,x,x,-0.14,-21,77*
Cc1ccc(C)c(OCCn2cc(/C=C(/C#N)C(=O)NCC3CCCO3)c3ccccc32)c1 (stereo not drawn),23,x,-0.14,-0.26,-88,98*
O=c1c2nnn(-c3ccccc3)c2ncn1C/C=C/c1ccccc1,2,x,-0.03,-0.15,x,-10
Cc1sc2nc(CN(C(=O)NC3CCCCC3)C3CCCC3)[nH]c(=O)c2c1C,-3,-0.63,x,0.12,13,43
COc1ccc(-c2cc(C(=O)c3c(N)n(C)c(=O)n(C)c3=O)c3ccccc3n2)cc1,x,x,-0.37,0.0076,x,x
CCCn1c2c(c(O)c(C(=O)Nc3ncccc3O)c1=O)CCCC2,-11,-0.23,x,x,x,-3
Cc1ccc(OCC(O)Cn2c(=N)n(CCN3CCCCC3)c3ccccc32)cc1 (stereo not drawn),3,x,-3.7,x,x,100*
COc1ccc(Cl)cc1NC(=O)c1[nH]nc(OC)c1[N+](=O)[O-],-6,-0.11,-0.27,-1.2,18,53*
Cc1ccccc1-c1cccc([C@@H]2C[C@H]3CN(Cc4cccnc4)C(=O)[C@]34CCCN24)c1,26,-1.3,0.31,x,x,63*
CCc1ccc(S(=O)(=O)Nc2cc(SCC(=O)O)c(O)c3ccccc23)cc1,0,0,-1.2,-1.4,x,99*
CC(C)(C)/C(Cn1cncn1)=N\OC(=O)Nc1ccc(Cl)cc1,-8,0.36,-0.31,0.64,13,85*
CCOC(=O)COc1ccc(S(=O)(=O)Nc2cccc(SC)c2)cc1,3,x,0.03,-0.011,-20,-4
CCC(c1nnnn1C(C)(C)C)N1CCN(c2cc(Cl)ccc2C)CC1 (stereo not drawn),73*,x,0.62,-0.14,-58,1
CCC(C)[C@H](NC(=O)Nc1ccc(S(N)(=O)=O)cc1)C(=O)OC (stereo partly drawn),x,x,-0.13,1.3,x,x
C=CCn1c(N2CCCCCC2)nc2c1c(=O)[nH]c(=O)n2C,41,x,-0.3,0.59,32,7
SMILES,WT yeast gro inh,ROMK primary,Insulin prom up,KCC2 mod,INS promoter inh,Lmaj promast
NC(=O)CCCc1nc(-c2ccccc2)no1,x,x,-0.54,1.2,x,x
O=C(/C=C/Nc1cccc(C(F)(F)F)c1)C(F)(F)F,65*,x,-0.58,0.22,x,-5
Cc1nc2c(cnn2-c2ccccc2)c(=O)n1/N=C/c1ccccc1,x,-1.3,0.07,-0.15,x,x
Cc1cc(NS(=O)(=O)c2ccc(NC(=S)NCc3ccccc3)cc2)no1,1,0.7,1.3,-0.98,-14,-8
Cc1nnc2n(Cc3ccccc3)c(=O)c3c4c(sc3n12)COC(C(C)C)C4 (stereo not drawn),-11,0.57,-0.26,0.0021,x,55*
CCN(CC)C(=S)SCC(=O)Nc1nc(=O)c2ccccc2s1,-10,-0.47,0.37,16*,44,-1
CC(=O)c1cc(F)c(N2CCN(C(=O)COc3ccc(F)cc3)CC2)cc1C,13,x,u,-0.37,10,2
Cc1ccc(C(=O)N(Cc2cccnc2)Cc2cc3cc(C)ccc3n3nnnc23)cc1,-13,-0.51,1.1,0.15,-92,96*
O=C(Nc1ccc(F)cc1)N1CCN2C(=O)c3ccccc3C12c1ccccc1 (stereo not drawn),17,x,-0.31,-0.068,71,14
Nc1ccc(N2CCCCC2)cc1N1CCCCC1,72*,x,-1.9,0.27,x,100*
CCOC(=O)NC(Nc1ccc(OC)cc1)(C(F)(F)F)C(F)(F)F,-8,0.34,0.29,0.42,7,7
Cc1ccc2c3c1C(=O)C(=O)N3C(C)(C)CC2C (stereo not drawn),4,0.58,0.42,x,x,3
Brc1ccc(-c2ccc(/C=N/Nc3nncc(-c4ccccc4)n3)o2)cc1,26,0.67,-0.33,1.5,-19,0
Oc1ccc(Nc2nc(N3CCCC3)c3ccccc3n2)cc1,27,-4.8*,u,x,x,100*
NC(=O)c1ccc(NC(=O)CSC2=Nc3ccccc3C3CC=NN23)cc1 (stereo not drawn),10,-0.32,-0.32,0.31,47,17
CN1CCN(CC(=O)NC23CC4CC(CC(C4)C2)C3)CC1,x,x,0.51,-0.024,x,x
OC(COc1ccc2ccccc2c1)CN1CCN(c2ccc(F)cc2)CC1 (stereo not drawn),17,x,1.3,-0.081,57,-2
CCOC(=O)C(C)(C)N(Cc1ccc(C)cc1)S(=O)(=O)c1ccc(Cl)c([N+](=O)[O-])c1,38,x,0.15,-1.6,x,100*
COc1ccc(C2CC(c3ccccc3)=NN2C(=O)CSc2ncccn2)cc1 (stereo not drawn),-2,x,1.6,-1.3,x,18
O=C(c1cccs1)N1N=C(c2ccccc2)CC1c1ccc(O)cc1 (stereo not drawn),56,-0.13,0.07,-2.5,38,-3
CCN(CC)S(=O)(=O)c1ccc(N/N=C/c2cc(OC)ccc2O)nc1,9,0.14,-0.69,1.5,u,92*
CCn1c(=S)[nH]c2scc(-c3cccs3)c2c1=O,25,13*,-0.31,60*,0,-6
O=C(CC1S/C(=N/N=C/c2c[nH]c3ccc(OCc4ccccc4)cc23)NC1=O)Nc1ccccc1 (stereo not drawn),9,1.2,0.32,0.19,52,-7
CCOC(=O)c1sc(NC(=O)C(C)Sc2nc(N)cc(=O)[nH]2)nc1C (stereo not drawn),-5,0.033,0.01,-0.6,-17,-6
CCOC(=O)c1c(N)sc(C(O)(C(F)(F)F)C(F)(F)F)c1-c1ccccc1,97*,-0.38,-0.67,0.38,x,5

# Assay outcomes: PubChem, several laboratories
